In all, about 120,000 compounds went through this assay and about 5,300 (4.4%) were called active. About 22% were inconclusive and are not listed. The list comes from a sample in which actives are over-represented; it also holds similar structures and randomly drawn compounds. Entries that show only a call come without a potency. A number with no mark means an inactive call. Calls follow the shape of the dose curve; as a rule, active = well fitted inhibition curve with a large enough effect; inconclusive = small, poorly fitted or top-dose-only effect; inactive = no such curve, though single readings can be large or run the other way.
Potency is read from the fitted curve at half-maximal effect.

This assay is described as follows: qHTS Primary assay for Inhibitors of Plasmodium falciparum Dd2 growth in vitro. Also: nearly all actives have a fitted effect of over 65% in size. The following applies: P. falciparum Dd2 growth, SYBR Green, 72 h; series mostly up to 28.9 µM. The method, boiled down: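 Readout: SYBR Green fluorescence, 485 nm excitation, 535 nm emission, after ~16 h lysis at 37C. Before that, Dd2-infected red cells (2.5% hematocrit) grew 72 h with compound, 29 uM top final concentration.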
A general note: In qHTS, concentration-response curves come from the screen itself.
With `Cc1ccc(CNC(=O)c2ccc3c(c2)N(C)C2CCCCN2C3=O)cc1C` (centres undefined), the Potency entry was “inactive”.

Regarding `CCc1ccc(NC(=O)N2CCCC(Cn3cnc4cccnc43)C2)cc1` (centres undefined), the Potency entry is “inactive”.

As to `O=C(Cc1cccc(F)c1)NC1CCN(c2cc(C(F)(F)F)ncn2)CC1`, the Potency result is “inactive”.

In the case of `Cc1noc(C)c1[S+](=O)([O-])N1CCCCC12Cc1ccccc1NC2=O` (centres undefined), the Potency result was “inactive”.

For the compound `CCC1=Nc2cc(C(=O)NCCCOC(C)C)ccc2Sc2ccc(C)cc21`, the Potency is 12.6 µM (active).

Consider `CC(C)Cn1c(-c2ccc(S(=O)(=O)N3CCOCC3)cc2)csc1=Nc1cc(Cl)ccc1Cl`, for which the Potency was 10 µM (active).

On to `COCC(=O)N(C1CCOCC1)C1CCN(S(=O)(=O)c2ccccc2C)CC1`, for which the Potency entry was “inactive”.

As to `O=C(NC[C@H]1OC[C@@H](NC2CCOCC2)[C@@H]1O)C1CCCC1`, the Potency result was “inactive”.

As for `COc1ccc(C(=O)N2CCOC3(CCN(C(=O)c4c(C)noc4C)CC3)C2)cc1`, the Potency entry was “inactive”.

As for `COc1cc(-c2ccnc3nc(C4CC4)nn23)cc(OC)c1OC`, the Potency result is “inactive”.

As for `CC(=O)N1CC2(CCN(Cc3cccnc3)C2)Cc2ccccc21` (centres undefined), the Potency entry is “inactive”.

Take `COc1ccccc1-n1cc(C(=O)N2CCc3c(Cl)cccc3C2)cn1`: the Potency result is “inactive”.

For `CC[C@H]1CN(C(=O)Nc2ccccc2)CC[C@H]1CC(=O)Nc1ccccc1`, the Potency entry is “inactive”.

Take `CC(=O)N1CCN(c2ccc3nnc(-c4ccc(C)cn4)n3n2)CC1`: the Potency entry was “inactive”.

With `CC(C)N1C[C@H](O)C[C@H]1c1nnc2n1CCN(C(=O)CCCc1ccccc1)C2`, the Potency entry was “inactive”.

In the case of `COc1ccc(-c2cc(N3CCC(NC(=O)c4ccoc4)CC3)n[nH]2)cc1`, the Potency is 0.794 µM (active).

Consider `COCCNC(=O)[C@@H]1C[C@@H](O)CN1C1CCN(C(=O)CCc2ccccc2)CC1`, for which the Potency entry was “inactive”.

Turning to `CN1CCc2c([nH]c3ccccc23)C12CCN(C(=O)c1nccc3ccccc13)CC2`, the Potency result is “inactive”.

In the case of `O=C(NCc1cnn(Cc2ccccc2)c1)c1ccc2oc(-c3cccc(F)c3)nc2c1`, the Potency result is “inactive”.

For `Cc1nc2c(c(-c3ccc(O)cc3)n1)CN(C(=O)c1ccccc1C)CCC2`, the Potency result is “inactive”.

For `CCC(C)N1CCN(C(=O)CCc2ccc3c(c2)CN(C(=O)C2CC2)CCO3)CC1` (centres undefined), the Potency entry is “inactive”.

Regarding `COc1ccc(NC(=O)Cn2c(=O)n(-c3ccccc3)c(=O)c3c2cc(C)n3C)cc1`, the Potency result is “inactive”.

Turning to `COc1cccc(NC(=O)N(Cc2cn(C)c3ccccc23)C2CCCCCC2)c1`, the Potency is 6.31 µM (active).

With `COc1ccc(-c2noc([C@@H](C)NCc3ccc(F)cc3)c2C(=O)O)cc1`, the Potency result was “inactive”.

For `Cc1cccc(CC(=O)N2C[C@@H](COc3ccccc3)[C@H](C(N)=O)C2)c1`, the Potency result is “inactive”.

Consider `CCC(CC)c1cc([C@H]2CN3CC[C@H]2C[C@@H]3CNC(=O)NCc2ccccc2)nc(-c2ccncc2)n1`, for which the Potency is 0.631 µM (active).

As for `CCC1(N2CCN(C(=O)c3ccc(C(F)(F)F)s3)CC2)CCN(C(=O)NC)C1` (centres undefined), the Potency entry was “inactive”.

On to `CN(Cc1nc2ccsc2c(=O)[nH]1)C(=O)C1NCCc2[nH]cnc21` (centres undefined), for which the Potency entry was “inactive”.

As to `COc1ccccc1-c1cc(C(F)(F)F)nc(S(=O)(=O)CCCC(=O)Nc2ccc(F)cc2F)n1`, the Potency is 8.91 µM (active).

For `O=C(N[C@H]1CCOC[C@H]1C1CCOCC1)c1cccc2nccnc12`, the Potency entry was “inactive”.

In the case of `O=C(NC1CCNC1)C1CCN(c2nc(-c3ccccc3)nc3c2CCC3)CC1` (centres undefined), the Potency is 7.08 µM (active).

Consider `COC(=O)[C@@H](Cc1cccnc1)NC(=O)[C@H]1CN(S(=O)(=O)c2ccccc2)CCN1C(=O)N1CCOCC1`, for which the Potency result was “inactive”.

Turning to `COc1cccc(C(=O)N2C(C(=O)NC(C)C)COC23CCN(C(=O)c2cccc(F)c2)CC3)c1` (centres undefined), the Potency entry is “inactive”.

Consider `COc1cccc(C(=O)c2sc3nc(-c4ccccc4)cc(C(F)(F)F)c3c2N)c1`, for which the Potency entry was “inactive”.

With `O=C1CC(NCc2ccoc2)CN1CCc1cccc(Cl)c1` (centres undefined), the Potency was 10 µM (active).

For the compound `Cc1ncc2n1C(=O)N(C1CCN(C(=O)c3ccc(Cl)cc3)CC1)C2`, the Potency entry was “inactive”.

As to `COc1ccc(CNC(=O)c2cccc3c2CCN3C(=O)c2ccc(F)cc2)cc1OC`, the Potency entry was “inactive”.

Take `CNc1ccc(OC2CCN(C(=O)NCCc3ccccc3)CC2)nc1`: the Potency result was “inactive”.

With `O=C(c1ccccc1)N1CCOc2ccc(CN3CCc4ccccc4C3)cc2C1`, the Potency was 7.94 µM (active).

As to `Cc1cccc(-c2nc3cnccn3c2NCCC(=O)N2CCCCCC2)c1`, the Potency entry is “inactive”.

As to `Cc1oc(-c2cccc(Oc3ccccc3)c2)nc1CN1CCOC(CCN)C1` (centres undefined), the Potency is 7.08 µM (active).

Consider `Cc1ccc(-c2nnc(Nc3ccc(OCC(N)=O)cc3)c3ccccc23)cc1S(=O)(=O)NCC1CCCO1` (centres undefined), for which the Potency was 1.12 µM (active).

Turning to `COc1cccc(CC(=O)N2CCC(c3nc(CCOc4ccc(F)cc4)no3)C2)c1` (centres undefined), the Potency entry was “inactive”.

For `O=C(c1ccc(OC(F)(F)F)cc1)N1CCC(n2cc(-c3nc(C4CC4)no3)nn2)C1` (centres undefined), the Potency entry is “inactive”.

As to `Cc1cccc(-n2nc(-c3c(C)nc4scc(CC(=O)NCc5ccco5)n4c3=O)cc2C)c1C`, the Potency result is “inactive”.

Consider `CCN1C(=O)CCN(C(=O)N(C)C)CC12CCOCC2`, for which the Potency entry is “inactive”.

As for `Cn1cc(CN2CCN(Cc3ccccc3)CC2)ccc1=O`, the Potency result is “inactive”.

Take `COc1cc2c(cc1Oc1cccc(N(C)C)c1)NC(=O)C21CCN(Cc2ccccn2)CC1`: the Potency entry was “inactive”.

On to `O=C(C1CCCC1)N1CC2(CCCN(C3CCCCC3)C2)Cc2ccccc21` (centres undefined), for which the Potency was 7.94 µM (active).

With `Cc1ccc(-n2c(=O)c3cccnc3n2CC(=O)Nc2ccccc2C(F)(F)F)cc1C`, the Potency was 8.91 µM (active).

`Cc1nc([C@@H]2CN(C(=O)CCCc3nc4ccccc4s3)C[C@H]2C(N)=O)n[nH]1`: the Potency entry is “inactive”.

As for `N#Cc1ccc(S(=O)(=O)NC2CCc3nn(CC4CC4)c(=O)n3CC2)cc1` (centres undefined), the Potency entry was “inactive”.

For `Cc1ccc(C(=O)NC[C@H]2C[C@@H]3CCN2C[C@@H]3c2cc(-c3ccco3)nc(C)n2)cc1`, the Potency is 3.55 µM (active).

Regarding `CCOc1ccc2c(n1)CCN(C(=O)C(C)C)C2`, the Potency result is “inactive”.

Consider `COc1cc(C(=O)N2CCC(Cc3nc(-c4ccccc4)no3)CC2)cc(OC)c1OC`, for which the Potency entry is “inactive”.

`O=C(c1ccoc1)N1CCC(N2CC3CC(C2)[C@H]2CCCC(=O)N2C3)CC1` (some centres undefined): the Potency entry is “inactive”.

For `Cc1cccc(Nc2nc(C)nc(N)c2S(=O)(=O)c2ccccc2)c1`, the Potency entry is “inactive”.

`COCc1cc(CC2(NCC(C)(C)C)COC2)no1`: the Potency result is “inactive”.

For `C[S+](=O)([O-])N1CCC(Cn2ccc3c(N4CCOCC4)nc(-c4cccc(O)c4)cc32)CC1`, the Potency result was “inactive”.

In the case of `CCOC(=O)C1=CN(CC(=O)Nc2cccc(C(C)C)c2)S(=O)(=O)N=C1C`, the Potency result was “inactive”.

Regarding `COc1ccc(NC(=O)C2CN(S(=O)(=O)c3cccnc3)CC23CCCCC3)cc1F` (centres undefined), the Potency entry is “inactive”.

On to `CO[C@H]1[C@H](NC(=O)c2cnc3ccccc3c2)c2ccccc2C12CCNCC2`, for which the Potency result is “inactive”.

Consider `COc1ccc(Cl)cc1NC(=O)CSc1nc2ccccc2c2nc(-c3ccccc3)nn12`, for which the Potency entry was “inactive”.

On to `CC(C)(C)c1ccnc(N[C@H]2CO[C@H]3[C@@H]2OC[C@H]3OC(=O)Nc2cccc(C(F)(F)F)c2)n1`, for which the Potency result was “inactive”.

As to `COc1ccc2[nH]c3c(c2c1)CCNC31CCN(C(=O)c2ccnn2C)CC1`, the Potency result was “inactive”.

For `O=C(O)COc1ccccc1CN1CC[C@H]2NCCC[C@]2(C(=O)O)C1`, the Potency result was “inactive”.

Take `CN1c2cc(C(=O)Nc3ccc(Cl)cc3)ccc2C(=O)N2CCCCCC21` (centres undefined): the Potency result was “inactive”.

As for `COc1ccc(-c2nc(CN3CCOC(CN)C3)c(C)o2)c2ccccc12` (centres undefined), the Potency was 12.6 µM (active).

On to `CN1C(=O)[C@H]2CN(Cc3ccccc3Cl)C[C@H]2C1=O`, for which the Potency result was “inactive”.

Turning to `COc1ccc(C(=O)N2CCCOCCNC(=O)CC2)c(OC)n1`, the Potency result is “inactive”.

On to `CCOc1ccccc1C(=O)Nc1ccc2c(c1)N(C)C(=O)c1ccccc1S2`, for which the Potency entry is “inactive”.

For `COc1nccnc1NC1CCN(C(=O)CCc2c(C)noc2C)CC1`, the activity, negative = inhibition is 30.5% [at 5.79 µM].

Regarding `CC(=O)N1CCc2nc(C3CC3)nc(-c3ccc(Cl)cc3)c2C1`, the Potency result was “inactive”.

Turning to `O[C@@H]1C[C@@H](c2nc(Cc3ccc(F)cc3Cl)no2)N(Cc2ncc[nH]2)C1`, the Potency entry was “inactive”.

In the case of `Clc1ccc(CN2CCC3(CC2)CC(c2ccccc2)=NO3)cc1`, the Potency entry is “inactive”.

For the compound `Cc1nc(-c2ccccc2)cc([C@H]2CN3CC[C@H]2C[C@@H]3CNC2CCN(C)CC2)n1`, the activity, negative = inhibition was -10.6% [at 44.1 µM].

As for `CC1CCC2(CC1)OCC(C(=O)NCc1ccc3c(c1)OCO3)N2C(=O)c1ccccc1F` (centres undefined), the Potency entry is “inactive”.

On to `Cc1cc(C(=O)N2CCCCCCn3c(nnc3-c3ccc(F)cc3)CC2)nn1C`, for which the Potency result is “inactive”.

As for `C=C(C)COc1ccccc1C(=O)NC(C(=O)O)c1c(C)n[nH]c1C` (centres undefined), the Potency result was “inactive”.

As for `CC(=O)N[C@@H]1Cc2ccccc2[C@H]1n1ccnc1-c1cc2n(n1)CCNC2`, the Potency result is “inactive”.

In the case of `CC1(C)[C@H](Cc2cc(CC3CCCCC3)on2)C[C@@H]1NC(=O)C1CCC1`, the Potency was 11.2 µM (active).

In the case of `CCCCS(=O)(=O)c1oc(-c2cccs2)nc1S(=O)(=O)c1ccccc1`, the Potency is 10 µM (active).

Take `Cn1cnc(S(=O)(=O)N2[C@H]3CC[C@@H]2c2cnc(-c4ccc(F)cc4)nc2C3)c1`: the Potency entry was “inactive”.

In the case of `O=C(Cc1cccc(Cl)c1)NCc1nnc2ccc(-c3ccccc3)nn12`, the Potency entry is “inactive”.

For `CN(Cc1ccc(-c2ccccc2)cc1)C(=O)c1ccccc1F`, the Potency entry is “inactive”.

Take `CCOc1ccc(NC(=O)N2c3ccccc3CC2c2noc(C3CCOCC3)n2)cc1` (centres undefined): the Potency result was “inactive”.

With `COc1ccc(-c2cc(N3CCC(NC(=O)c4cccc(C)c4)CC3)n[nH]2)cc1`, the Potency entry is “inactive”.

Regarding `c1cc(CN2CCCCCC2)cc(-c2nc(C3CCOC3)no2)c1` (centres undefined), the Potency is 8.91 µM (active).

`C[S+](=O)([O-])N1CC2ON=C(C(=O)N3CCCC3)C2C1` (centres undefined): the Potency result is “inactive”.

(Values after PubChem BioAssay AID1347417 (National Center for Advancing Translational Sciences (NCATS), 2020).)
